# Assay results as given in article PMC5540273 (PLoS ONE, 2017).
# Legend:
# Details in all cases: concentration: 1 μM,replicates: in singlicate; n = 1
# [1] = tested on: T1, ASK2
# T1 construct: gene MAP3K6
# [2] = tested on: AURKA
# [3] = tested on: AURKB
# [4] = tested on: AURKC
# [5] = tested on: AXL
# [6] = tested on: T2, BIKE
# T2 construct: gene BMP2K
# [7] = tested on: BLK
# [8] = tested on: BMPR1A
# [9] = tested on: BMPR1B
# [10] = tested on: BMPR2
# [11] = tested on: BMX
# [12] = tested on: BRAF
# [13] = tested on: T3, BRK
# T3 construct: gene PTK6
# [14] = tested on: BRSK1
# [15] = tested on: BRSK2
# [16] = tested on: BTK
# [17] = tested on: BUB1
# [18] = tested on: CAMK1B
# [19] = tested on: CAMK1D
# [20] = tested on: CAMK1G
# 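Also: KINOMEscan kinase panel screen.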
Compound,%Inh [1] [%],%Inh [2] [%],%Inh [3] [%],%Inh [4] [%],%Inh [5] [%],%Inh [6] [%],%Inh [7] [%],%Inh [8] [%],%Inh [9] [%],%Inh [10] [%],%Inh [11] [%],%Inh [12] [%],%Inh [13] [%],%Inh [14] [%],%Inh [15] [%],%Inh [16] [%],%Inh [17] [%],%Inh [18] [%],%Inh [19] [%],%Inh [20] [%]
C[C@@H]1CCN(C(=O)N2CCCC2)C[C@@H]1N(C)c1ncnc2[nH]ccc12,0,57,31,6,7,25,0,0,13,20,1,11,0,0,5,1,25,18,8,5
Cc1ccn2nc(-c3ccc(F)cc3)c(-c3ccncc3)c2c1.Cl [GW457859],0,10,0,8,3,17,26,0,0,3,8,49,0,0,0,22,87,30,1,0
Cl.Cl.NC[C@H](CC1CCCCC1)NC(=O)c1ccc(-c2ccnc3[nH]ccc23)s1 [GSK1581428],26,93.8,96.8,73,96.3,99.1,0,8,23,1,2,0,5,11,17,0,44,0,36,9
O=C(Nc1cccc(Oc2ccc3nccn3n2)c1)Nc1cccc(C(F)(F)F)c1,4,0,0,41,35,11,9,0,0,0,0,88,0,5,13,0,7,0,12,0
CS(=O)c1ccc(-c2coc3ccc(-c4n[nH]c(=O)o4)cc23)cc1 (stereo not shown),23,13,26,0,3,17,4,10,32,9,0,12,0,0,2,20,14,14,0,12
CC(C)S(=O)(=O)N1CCN(Cc2ccc3c(c2)nc(NC(=O)c2ccsc2)n3C[C@H](O)c2ccccc2)CC1 [GW635815],0,8,0,37,97.7,57,65,15,0,50,10,0,8,0,0,0,13,0,12,19
Nc1nccc(-c2ccc3c(N)n[nH]c3c2)n1 [GSK1034945],0,0,0,51,0,94.4,25,12,87,0,0,0,4,41,15,0,73,10,7,0
C[C@@H](Oc1cc(-n2cnc3cc(-c4cnn(C)c4)ccc32)sc1C(N)=O)c1ccccc1Cl [GSK580432],15,38,90.6,100,97.4,100,89,19,0,0,22,0,0,82,93.3,0,27,22,31,26
C[C@@H](Oc1cc(-n2cnc3ccc(-c4ccncc4)cc32)sc1C(N)=O)c1ccccc1Cl [GSK483724],0,0,19,50,32,92.9,31,0,0,3,27,8,25,24,20,0,41,8,21,21
O=C(NOCC1CC1)c1cc(Br)c(F)c(F)c1Nc1ccc(I)cc1Cl,0,0,1,0,2,0,0,0,0,0,0,0,0,0,0,0,0,0,0,0
Cn1ccc2ncnc(Oc3ccc(NC(=O)Nc4ccnc(C(F)(F)F)c4)c(Cl)c3)c21,0,18,34,0,12,0,0,0,6,0,17,45,0,0,0,0,5,0,0,31
CS(=O)(=O)Nc1ccc(-c2ccnc3[nH]ccc23)cc1 [GSK993273],21,39,48,76,76,97.5,0,1,3,43,0,0,0,8,0,0,35,27,38,30
COC(=O)c1cccc(NC(=O)NC2CCN(c3ccnc(NCc4ccc(F)cc4)n3)CC2)c1 [GSK1379860],4,0,0,13,9,13,24,0,0,9,11,2,10,0,0,0,21,67,0,0
COc1cc2c(Nc3ccc(NC(=O)c4ccccc4)cc3)ncnc2cc1OCCCN1CCOCC1 [GSK301329],20,94.5,95.6,70,55,28,96.7,0,0,0,7,0,77,20,0,0,10,9,35,9
Cc1ccc(C(=O)Nc2ccc(Oc3ccc4nc(NC(=O)C5CC5)cn4c3)c(F)c2)c(=O)n1-c1ccccc1,0,0,82,48,84,4,99.3,0,0,0,73,57,88,0,0,0,0,0,0,0
C[C@@H]1CNc2c(sc3ccc4nc(-c5ccncc5)ccc4c23)C(=O)N1,0,0,17,9,81,19,0,12,7,0,0,0,0,64,59,0,77,0,25,0
CCCC(=O)Nc1n[nH]c2ncccc12 [SB-601436],0,0,18,0,18,9,19,0,0,17,28,7,0,0,0,0,0,0,3,0
O=C(Nc1n[nH]c2cc(-c3ccco3)ccc12)C1CC1 [SB-737447],4,46,12,34,0,53,0,0,14,0,0,0,0,31,46,0,0,0,0,100
COc1ccc(Nc2nccc(N3CCC(NC(=O)c4cccc(C#N)c4)C3)n2)cc1 (stereo not shown) [GSK1379730],0,0,0,22,21,22,38,6,0,0,0,0,8,0,0,28,53,13,0,0
COc1cc2nccc(Nc3ccc(Oc4ccccc4)cc3)c2cc1OC.Cl [GI261656],0,22,17,0,10,6,99.2,0,0,7,36,0,96.1,0,0,93.3,31,23,2,0
CN1CCN(CCNc2nc3cc(Oc4ccc(NC(=O)Nc5cc(C(F)(F)F)ccc5F)cc4)ccc3[nH]2)CC1.Cl.Cl [GW768504],0,9,22,13,82,0,14,12,0,0,0,0,0,0,6,0,0,0,0,4

Compound,%Inh [1] [%],%Inh [2] [%],%Inh [3] [%],%Inh [4] [%],%Inh [5] [%],%Inh [6] [%],%Inh [7] [%],%Inh [8] [%],%Inh [9] [%],%Inh [10] [%],%Inh [11] [%],%Inh [12] [%],%Inh [13] [%],%Inh [14] [%],%Inh [15] [%],%Inh [16] [%],%Inh [17] [%],%Inh [18] [%],%Inh [19] [%],%Inh [20] [%]
CCNCC(Cc1ccccc1)NC(=O)c1cc(Br)c(-c2ccnc3[nH]ccc23)s1.Cl.Cl (stereo not shown) [GSK1383280],0,96.2,93.6,86,63,79,0,0,0,0,3,0,34,0,0,0,31,28,32,11
NC(=O)Nc1sc(-c2ccc(F)cc2)cc1C(N)=O [GW789449],0,55,83,85,40,98.2,46,6,11,78,0,8,0,2,0,62,20,34,43,0
COC(=O)Nc1nc2cc(Oc3ccc(NC(=O)Nc4cc(C(F)(F)F)ccc4Cl)cc3)ccc2[nH]1.Cl [GW697465],0,0,86,53,98,8,63,0,0,21,95.2,41,12,0,0,7,67,0,13,0
O=c1[nH]cc(-c2ccc(O)cc2)c2sc(-c3ccncc3)cc12 [GSK1033723],0,16,8,8,96.1,19,0,0,0,39,18,1,7,29,0,0,15,0,20,1
O=C(Nc1ccc(Oc2ccc3nc(NC(=O)C4CC4)cn3n2)c(F)c1)c1cccn(-c2ccccc2)c1=O,0,0,4,42,90.4,25,90.3,12,0,0,46,41,72,3,5,0,0,0,14,0
Cc1nnc(-c2ccc3occ(-c4ccc(S(C)=O)cc4)c3n2)o1 (stereo not shown),0,0,0,0,0,0,0,0,0,0,0,0,0,0,0,0,0,0,17,3
CCn1c(-c2nonc2N)nc2cncc(CNC3CCNCC3)c21.Cl [SB-747651],8,6,23,0,100,0,8,0,0,17,0,10,0,4,0,14,48,30,22,0
Cc1cccc2c(-c3ccncc3)c(-c3ccc(F)cc3)nn12.Cl [GW461487],0,7,0,0,0,3,22,0,0,0,15,14,0,0,0,0,52,0,4,20
CC(C)c1nc(-c2cccc(NS(=O)(=O)c3ccccc3)c2)c(-c2ccnc(Nc3ccc4c(c3)CN(C)CC4)n2)s1 [GSK1649598],4,23,52,55,68,0,99.6,81,99.9,9,96.2,99.9,99.4,24,46,84,82,0,42,11
Cn1ccc2ncnc(Oc3ccc(NC(=O)Nc4cccc(C(F)(F)F)c4)c(Cl)c3)c21,0,0,51,29,75,0,6,15,0,0,15,46,5,0,0,0,0,16,16,1
CN1CCN(CCCNc2nccc(-c3c(-c4ccc(F)cc4)nn4cc(C(N)=O)ccc34)n2)CC1 [GW622475],0,20,5,10,17,26,56,0,37,0,20,49,6,9,29,0,25,0,21,21
Cc1ccc(CC(=O)N2CCc3cc(-c4cn(C)c5ncnc(N)c45)ccc32)cc1 [GSK2634758],0,8,96.1,47,98.8,16,31,0,0,0,12,0,78,2,0,15,12,0,19,23
c1ccc(Oc2ccc(Nc3ccnc4ccc(-c5ccccn5)cc34)cc2)cc1 [GW407034],11,6,19,4,0,8,90.2,11,0,26,44,13,81,12,0,61,12,5,0,5
Cc1ccc2c(-c3ccnc(Nc4ccc(C(F)(F)F)cc4)n3)cnn2n1 [GW819776],0,11,32,4,0,12,0,13,0,32,0,0,4,0,14,0,6,0,0,0
CS(=O)(=O)c1cccc(CNc2nc(Nc3ccc4c(c3)[C@@H]3C[C@@H]4CNC3=O)ncc2C(F)(F)F)c1,0,99.4,95.7,73,93.2,96.2,30,0,0,0,4,0,0,0,0,0,0,19,0,0
NC(=O)c1ccc(-c2cc3ncnc(SCC(=O)O)c3s2)cc1,0,0,80,33,0,1,0,0,1,0,15,0,0,0,0,8,18,0,5,0
CCOC(=O)N1CCC(n2cnc(-c3ccc(F)cc3)c2-c2ccnc(N)n2)CC1 [SB-219952],0,19,37,19,19,4,1,10,0,22,13,14,0,0,19,32,0,48,3,0
C[C@@H]1CNc2c(sc3ccc4nc(-c5ccc(O)cc5)ccc4c23)C(=O)N1,0,42,24,0,87,0,0,27,0,7,14,0,0,48,72,0,58,13,0,16
Cn1ccc2ncnc(Oc3ccc(NC(=O)Nc4cnn(C(C)(C)C)c4)c(Cl)c3)c21,9,23,44,52,76,19,32,17,6,9,0,77,0,0,12,0,0,9,0,0
COc1cc(Nc2nccc(N3CCC(NC(=O)c4cccc(C#N)c4)C3)n2)cc(OC)c1OC (stereo not shown) [GSK1379751],0,68,36,56,22,90,0,0,2,11,0,0,0,0,100,0,61,22,0,0
